Laboratory results published in PubChem BioAssay (NCATS).
Records with an inconclusive call do not appear. Active and inactive are the calls of the source. Unless noted, the call rests on the fitted dose curve; in most records, active means well fitted curve in either direction with a large enough effect (not every such curve was filed as active); inconclusive means small, poorly fitted or top-dose-only effect, or another doubt; inactive means flat fitted curve, though single readings scatter.

Key:
[1] = target: Lysosomal acid glucosylceramidase (Homo sapiens) (UniProt P04062); assay: Glucocerebrosidase-p2 (AID 348; in the data active means potency below about 10 µM; further: potency means the concentration at half of the fitted maximal effect); conditions: purified GBA, blue fluorogenic substrate, 40 min
Outline: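 Normal human glucocerebrosidase (0.2 nM) with blue fluorogenic substrate (80 uM final) in citrate/phosphate pH 5.9 with 10mM sodium taurocholate, 0.01% tween-20; 40 min RT, NaOH/glycine stop; fluorescence Ex 365/Em 440; AC50 from a titration from 0.6 nM upwards.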

[2] = AP1 Signaling Pathway (AID 357); conditions: ME-180 AP-1-bla reporter, EGF-induced, beta-lactamase ratio, 5 h; at 7.69 µM (top of the series) unless noted;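 further: ME-180 reporter cells stimulated with EGF at its EC50 level; on the % scale 0 is the no-effect control and ±100 the full control effect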
Outline: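 Modulation of EGF-driven AP-1 transcription was assessed with a beta-lactamase reporter in ME-180 cells. Compound and EC50 EGF were co-incubated 5 hours at 37 °C before 2.5-hour CCF4 loading at room temperature and dual-emission reading.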

[3] = target: Cytochrome P450 1A2 (Homo sapiens) (UniProt P05177); assay: p450-cyp1a2 (AID 410; calls by dose curve; further: potency means the concentration at half of the fitted maximal effect;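 on activity change, negative = inhibition: -100% = full effect of reference inhibitor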); conditions: recombinant CYP1A2, luciferin-ME demethylation, luminescence; series mostly up to 11.4 µM
Outline: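 Luminescent demethylation readout: Luciferin-ME (100uM, equal to Km) turned over by 20nM CYP1A2 for 60 min at room temperature after NADPH regeneration addition, following 10 min compound preincubation. Normalization used 57 uM furafylline as full inhibition.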

[4] = NFAT Signaling Pathway (AID 444); conditions: Jurkat NFAT-bla M1, carbachol, beta-lactamase ratio, 5 h; at 7.69 µM (top of the series) unless noted;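 further: carbachol stimulus at about its EC50 of 1 µM final; on the % scale 0 is the no-effect control and ±100 the full control effect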
Outline: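 Jurkat cells with NFAT-driven β-lactamase reporter and co-expressed M1 receptor, stimulated with carbachol (final 1 uM, ~EC50), compound titration, 5 h at 37 °C. CCF4 loaded 1 h at RT; 460/530 nm ratio gave %activity and AC50.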

[5] = Stat Signaling Pathway (AID 446); conditions: ME-180 SIE beta-lactamase reporter, IL-6 stimulated, 5 h; at 7.69 µM (top of the series) unless noted;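 further: ME-180 cervical cancer cells given 40 pM IL-6 alongside compound; SIE-controlled beta-lactamase reporter measured as 460/530 nm FRET emission ratio; on the % scale 0 is the no-effect control and ±100 the full control effect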
Outline: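 Compound effects on IL-6-induced STAT reporter activity were measured in ME-180 cells. After overnight culture, cells were co-treated with 40 pM IL-6 for 5 hrs before beta-lactamase substrate loading at room temperature.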

[6] = target: Glucocorticoid receptor (Homo sapiens) (UniProt P04150); assay: GR-GFP Redistribution (AID 450;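 active means compounds whose dose series gives a full or clear partial fitted curve of increased nuclear translocation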; further: potency means the concentration at half of the fitted maximal effect); conditions: U2OS GR-GFP nuclear translocation, laser cytometry, 2 h
[7] = target: Glucocorticoid receptor (Homo sapiens) (UniProt P04150); assay: GR-EFC Redistribution (AID 451; calls by dose curve; further: potency means the concentration at half of the fitted maximal effect); conditions: CHO-K1 GR-EFC translocation, beta-gal luminescence, 2 h
Outline: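 CHO-K1 cells expressing nuclear EA and GR-ED fragments of b-gal; compounds titrated up to 46 uM final, 2 h at 37 C. GR nuclear translocation read as complemented b-gal luminescence after 1 h RT detection.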

[8] = target: 3',5'-cyclic-AMP phosphodiesterase 4B (Homo sapiens) (UniProt Q07343); assay: qHTS Assay for Inhibitors of PDE-IV (AID 607; active means well fitted activation curve with a large enough effect in the main read-out, with a control signal flat, not every such curve was filed as active; further: % of control where 0% means no effect); conditions: HEK293 ACTOne CNG channel cells, membrane potential fluorescence; series mostly up to 22.9 µM
Outline: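 ACTOne HEK293 cells carry a modified cAMP-gated CNG channel and express endogenous PDE4; plated 1000 cells/well, compounds up to 22.9 uM final. Membrane-potential dye fluorescence (ex 535/em 590) was read; parental cells received 10 uM forskolin + 100 uM RO 20-1724.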

[9] = target: Cytochrome P450 2C9 (Homo sapiens) (UniProt P11712); assay: qHTS Assay for Inhibitors and Substrates of Cytochrome P450 2C9 (AID 883; active means well fitted curve in the direction sought with a large enough effect; an effect the other way counts as inactive or inconclusive; further: on the % scale 0 is the no-effect control and ±100 the full control effect; nearly all actives have a fitted effect of over 60% in size); conditions: recombinant CYP2C9, luciferin-H luminescence, 60 min; series mostly up to 11.4 µM
Outline: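 10nM CYP2C9 + 100uM Luciferin-H (=KM), 25mM KPO4; cpd 10 min 37C; NADPH regen, 60 min 37C; stop/detect with P450 Glo-Buffer 20 min; luminescence. Norm. to 57uM sulphaphenazole as full inhibition.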

[10] = target: Mitogen-activated protein kinase 10 (Mus musculus) (UniProt Q61831); assay: JNK3 AlphaScreen Assay (AID 530); conditions: JNK3 lysate, c-Jun phosphorylation; series mostly up to 11.4 µM;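 further: kinase came from lysate of stimulated human HepG2 cells; signal reports phosphorylation of biotinylated GST-cJun 1-79 at Ser73 with 10 µM ATP; on the % scale 0 is the no-effect control and ±100 the full control effect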
Outline: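 Activity was read by AlphaScreen after JNK3-containing HepG2 lysate (cytokine pre-activated) phosphorylated biotinylated GST-cJun with 10 uM ATP at room temperature. Phospho-Ser73 cJun antibody with Protein-A acceptor beads provided detection.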

[11] = target: Cytochrome P450 3A4 (Homo sapiens) (UniProt P08684); assay: qHTS Assay for Activators of Cytochrome P450 3A4 (AID 885; active means well fitted curve in the direction sought with a large enough effect; an effect the other way counts as inactive or inconclusive; further: nearly all actives have a fitted effect of over 65% in size); conditions: recombinant CYP3A4, Luciferin-PPXE luminescence, 60 min; series mostly up to 11.4 µM
Outline: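 CYP3A4 activity: Luciferin-PPXE O-dealkylation, 25uM substrate, 200mM KPO4, RT throughout. Read-out is luciferase luminescence; higher values reflect activation.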

[12] = qHTS Assay for Identification of Small Molecule Agonists for Hypoxia Response Element Signaling Pathway (AID 914; active means well fitted activation curve with a large enough effect in the signal ratio, with a control signal flat, not every such curve was filed as active; the % refers to the signal ratio; further: % of control where 0% means no effect); conditions: ME-180 (cervical carcinoma) HRE-bla reporter, beta-lactamase ratio, CoCl2, 17 h; activation: hits give high values
Outline: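 HRE-bla ME-180 assay for agonist-like enhancement of an EC50 CoCl2 stimulus: 17 h at 37 degrees Celsius, CCF4 for 2.5 h, ratiometric 460/530 nm signal converted to %Activity and fitted to AC50.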

Chain of 3',5'-cyclic-AMP phosphodiesterase 4B (Homo sapiens) (Q07343 whole entry, looked up): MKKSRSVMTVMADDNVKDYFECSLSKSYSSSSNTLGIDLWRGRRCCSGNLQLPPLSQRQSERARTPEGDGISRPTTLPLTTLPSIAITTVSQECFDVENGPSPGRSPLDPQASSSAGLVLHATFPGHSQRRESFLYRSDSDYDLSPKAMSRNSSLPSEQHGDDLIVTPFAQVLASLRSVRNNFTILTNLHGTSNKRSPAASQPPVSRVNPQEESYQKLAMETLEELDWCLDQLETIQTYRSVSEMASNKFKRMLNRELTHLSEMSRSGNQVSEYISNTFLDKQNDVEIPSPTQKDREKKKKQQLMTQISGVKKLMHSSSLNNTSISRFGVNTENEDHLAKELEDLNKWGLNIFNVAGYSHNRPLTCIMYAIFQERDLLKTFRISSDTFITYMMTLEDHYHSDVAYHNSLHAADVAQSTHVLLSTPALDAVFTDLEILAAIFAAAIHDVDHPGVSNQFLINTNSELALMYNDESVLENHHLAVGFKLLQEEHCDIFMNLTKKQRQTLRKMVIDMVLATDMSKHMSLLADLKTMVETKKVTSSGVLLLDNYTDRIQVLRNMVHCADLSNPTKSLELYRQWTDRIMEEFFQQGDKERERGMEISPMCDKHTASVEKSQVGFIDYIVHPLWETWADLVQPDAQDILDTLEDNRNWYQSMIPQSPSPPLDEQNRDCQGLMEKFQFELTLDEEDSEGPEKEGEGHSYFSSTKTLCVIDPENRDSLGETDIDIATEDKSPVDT
Chain of Glucocorticoid receptor (Homo sapiens) (P04150 whole entry, looked up, the tested form may be a part): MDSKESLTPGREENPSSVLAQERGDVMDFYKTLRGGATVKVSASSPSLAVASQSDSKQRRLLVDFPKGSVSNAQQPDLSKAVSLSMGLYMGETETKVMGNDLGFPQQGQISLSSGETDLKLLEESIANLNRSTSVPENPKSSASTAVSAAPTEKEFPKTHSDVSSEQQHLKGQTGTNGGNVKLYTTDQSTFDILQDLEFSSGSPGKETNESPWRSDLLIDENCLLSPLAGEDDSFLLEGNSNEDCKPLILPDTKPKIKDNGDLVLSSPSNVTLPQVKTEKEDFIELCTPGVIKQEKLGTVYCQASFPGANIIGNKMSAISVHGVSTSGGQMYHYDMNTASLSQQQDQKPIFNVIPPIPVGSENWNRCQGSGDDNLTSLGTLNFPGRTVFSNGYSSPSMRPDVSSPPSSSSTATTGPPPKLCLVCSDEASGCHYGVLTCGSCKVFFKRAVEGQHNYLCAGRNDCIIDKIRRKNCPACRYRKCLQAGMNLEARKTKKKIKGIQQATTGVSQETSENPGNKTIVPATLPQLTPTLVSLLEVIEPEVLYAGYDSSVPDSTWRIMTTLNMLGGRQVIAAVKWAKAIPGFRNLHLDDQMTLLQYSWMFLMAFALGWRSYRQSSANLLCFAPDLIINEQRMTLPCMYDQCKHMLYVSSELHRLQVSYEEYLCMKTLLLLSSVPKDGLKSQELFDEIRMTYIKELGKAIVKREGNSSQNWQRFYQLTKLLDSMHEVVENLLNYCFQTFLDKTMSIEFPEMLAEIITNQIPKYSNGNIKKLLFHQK
Chain of Cytochrome P450 1A2 (Homo sapiens) (P05177 whole entry, looked up): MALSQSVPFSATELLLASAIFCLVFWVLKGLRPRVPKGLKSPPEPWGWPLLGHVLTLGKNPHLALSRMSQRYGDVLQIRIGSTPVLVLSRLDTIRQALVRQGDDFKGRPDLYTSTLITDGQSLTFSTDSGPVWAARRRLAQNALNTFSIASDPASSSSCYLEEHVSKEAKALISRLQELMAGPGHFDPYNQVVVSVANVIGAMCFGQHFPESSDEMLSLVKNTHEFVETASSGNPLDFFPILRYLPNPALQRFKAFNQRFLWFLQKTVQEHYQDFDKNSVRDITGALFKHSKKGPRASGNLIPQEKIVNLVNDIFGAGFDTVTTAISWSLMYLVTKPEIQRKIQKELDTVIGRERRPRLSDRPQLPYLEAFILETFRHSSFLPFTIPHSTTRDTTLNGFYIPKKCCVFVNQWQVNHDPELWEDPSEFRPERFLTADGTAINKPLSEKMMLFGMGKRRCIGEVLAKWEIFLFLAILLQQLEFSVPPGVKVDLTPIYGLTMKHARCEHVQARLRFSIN
Chain of Lysosomal acid glucosylceramidase (Homo sapiens) (P04062 whole entry, looked up): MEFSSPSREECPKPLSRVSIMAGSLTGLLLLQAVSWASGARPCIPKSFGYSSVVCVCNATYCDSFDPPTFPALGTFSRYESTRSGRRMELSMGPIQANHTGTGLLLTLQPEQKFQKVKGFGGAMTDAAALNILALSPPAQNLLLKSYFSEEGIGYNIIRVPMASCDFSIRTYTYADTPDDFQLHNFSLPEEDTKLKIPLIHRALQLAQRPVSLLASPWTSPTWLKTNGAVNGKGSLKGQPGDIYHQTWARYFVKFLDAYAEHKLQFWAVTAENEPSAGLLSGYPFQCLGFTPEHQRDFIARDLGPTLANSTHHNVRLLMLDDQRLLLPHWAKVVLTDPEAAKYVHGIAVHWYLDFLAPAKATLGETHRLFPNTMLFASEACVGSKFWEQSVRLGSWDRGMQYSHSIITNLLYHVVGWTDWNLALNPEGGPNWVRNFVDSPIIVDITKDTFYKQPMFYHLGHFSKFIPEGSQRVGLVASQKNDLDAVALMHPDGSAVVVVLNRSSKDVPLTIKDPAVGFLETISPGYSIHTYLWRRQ
Chain of Cytochrome P450 3A4 (Homo sapiens) (P08684 whole entry, looked up): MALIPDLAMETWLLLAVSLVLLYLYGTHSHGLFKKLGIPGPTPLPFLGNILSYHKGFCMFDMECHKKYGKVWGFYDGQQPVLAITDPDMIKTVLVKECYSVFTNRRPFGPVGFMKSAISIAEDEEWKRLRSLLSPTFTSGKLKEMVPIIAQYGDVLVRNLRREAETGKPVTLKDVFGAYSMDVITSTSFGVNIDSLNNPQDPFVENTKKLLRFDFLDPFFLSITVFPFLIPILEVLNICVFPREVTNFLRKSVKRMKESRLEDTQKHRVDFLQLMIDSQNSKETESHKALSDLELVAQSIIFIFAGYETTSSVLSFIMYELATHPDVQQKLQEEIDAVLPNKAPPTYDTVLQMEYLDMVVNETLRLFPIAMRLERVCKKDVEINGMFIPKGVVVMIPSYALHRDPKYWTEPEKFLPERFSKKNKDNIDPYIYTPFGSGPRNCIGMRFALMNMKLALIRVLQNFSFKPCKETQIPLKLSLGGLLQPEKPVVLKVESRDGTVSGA
Chain of Cytochrome P450 2C9 (Homo sapiens) (P11712 whole entry, looked up): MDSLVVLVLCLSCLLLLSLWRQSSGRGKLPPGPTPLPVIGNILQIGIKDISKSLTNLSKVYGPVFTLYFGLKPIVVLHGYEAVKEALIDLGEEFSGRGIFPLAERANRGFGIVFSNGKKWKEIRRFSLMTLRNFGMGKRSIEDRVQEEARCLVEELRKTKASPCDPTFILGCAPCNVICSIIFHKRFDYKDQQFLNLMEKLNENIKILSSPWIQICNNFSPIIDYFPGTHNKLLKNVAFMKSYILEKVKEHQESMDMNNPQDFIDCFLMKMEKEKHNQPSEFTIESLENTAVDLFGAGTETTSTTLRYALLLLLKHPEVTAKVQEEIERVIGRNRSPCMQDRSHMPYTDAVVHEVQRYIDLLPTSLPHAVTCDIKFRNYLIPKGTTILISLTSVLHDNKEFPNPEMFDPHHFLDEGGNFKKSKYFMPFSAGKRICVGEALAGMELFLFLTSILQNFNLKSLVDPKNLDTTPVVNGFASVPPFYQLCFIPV

CC(C)(C)OC(=O)[C@H]([C@@H]1N[C@@H](C(=O)O)C(C)(C)S1)N1C(=O)c2ccccc2C1=O
inactive: Potency [1] > 11.4 µM | activity change, negative = inhibition [2] -0.34% | activity change, negative = inhibition [3] -1.4% [at 2.29 µM] | activity change, negative = inhibition [4] -5.29% | activity, negative = inhibition [5] 3.62% | Potency [6] > 46 µM | Potency [7] > 9.22 µM | Potency [8]

O=C(O)[C@@H]1[C@@H]2C[C@@H]3[C@@H](OC(=O)[C@@H]31)[C@H]2Br
inactive: Potency [1] > 11.4 µM | activity change, negative = inhibition [2] 4.57% | Potency [3] | activity change, negative = inhibition [4] -26.7% | activity, negative = inhibition [5] 5.86% | Potency [6] > 46 µM | Potency [7] > 9.22 µM | Potency [8]

O=C(O)c1cccc(CN2CCCCC2)c1
inactive: Potency [1] > 11.4 µM | activity change, negative = inhibition [2] 9.32% | Potency [3] | activity change, negative = inhibition [4] -15.5% | activity, negative = inhibition [5] 3.88% | Potency [6] > 46 µM | Potency [7] > 9.22 µM | Potency [8] | Potency [9]

CN(CC(=O)O)Cc1c[nH]c2ccccc12
inactive: Potency [1] > 11.4 µM | activity change, negative = inhibition [2] -2.9% | Potency [3] | activity change, negative = inhibition [4] -8.48% | activity, negative = inhibition [5] -5.98% | Potency [6] > 46 µM | Potency [7] > 9.22 µM | Potency [8]

Cc1ccc(S(=O)(=O)N[C@H](C(=O)O)C(C)C)cc1
inactive: Potency [1] > 11.4 µM | activity change, negative = inhibition [2] 9.07% | Potency [3] | activity change, negative = inhibition [4] -0.0198% | activity, negative = inhibition [5] -0.976% | Potency [6] > 46 µM | Potency [7] > 9.22 µM | Potency [8]

O=C(O)c1cccc2cccc(-c3cccc4cccc(C(=O)O)c34)c12
inactive: Potency [1] > 11.4 µM | activity change, negative = inhibition [2] 4.88% | activity change, negative = inhibition [3] -12.3% [at 2.29 µM] | activity change, negative = inhibition [4] 10.7% | activity, negative = inhibition [5] 6.14% | Potency [6] > 46 µM | Potency [7] > 9.22 µM | Potency [8]

Cn1c(=O)c2[nH]c(COCc3nc4c([nH]3)c(=O)n(C)c(=O)n4C)nc2n(C)c1=O
inactive: Potency [1] > 11.4 µM | activity change, negative = inhibition [2] 6.66% | activity change, negative = inhibition [3] 4.5% [at 2.29 µM] | activity change, negative = inhibition [4] 5.77% | activity, negative = inhibition [5] -2.27% | Potency [6] > 46 µM | Potency [7] > 9.22 µM | Potency [8]

O=S(=O)(O)c1cc(N=Nc2cccc3ccccc23)c(O)c2ncccc12
inactive: Potency [1] > 11.4 µM | activity change, negative = inhibition [2] -3.71% | activity change, negative = inhibition [4] 8.38% | activity, negative = inhibition [5] 0.477% | Potency [6] > 46 µM | Potency [7] > 9.22 µM | Potency [8]
active: Potency [3] 0.631 µM

O=C(O)c1c[nH]c2c(ccc3[nH]cc(C(=O)O)c(=O)c32)c1=O
inactive: Potency [1] > 11.4 µM | activity change, negative = inhibition [2] -0.603% | activity change, negative = inhibition [4] 8.43% | activity, negative = inhibition [5] 13.7% | Potency [6] > 46 µM | Potency [7] > 9.22 µM | Potency [8]
active: Potency [3] 5.01 µM

CN(C)CCSCCO
inactive: Potency [1] > 11.4 µM | activity change, negative = inhibition [2] 7.7% | activity change, negative = inhibition [3] -14.3% [at 2.29 µM] | activity change, negative = inhibition [4] 2.29% | activity, negative = inhibition [5] 9.73% | Potency [6] > 46 µM | Potency [7] > 9.22 µM | Potency [8]

COc1ccc(CNc2ncnc3ccc(-c4ccccc4C#N)cc23)c(OC)c1
active: Potency [3] 6.31 µM
inactive: Potency [1] > 11.4 µM | activity change, negative = inhibition [2] 13.2% | activity change, negative = inhibition [4] 8.27% | activity, negative = inhibition [5] -15% | Potency [6] > 46 µM | Potency [7] > 46 µM | Potency [10] | Potency [11]

NS(=O)(=O)c1ccc(NC2(C(=O)O)CCCC2)cc1
active: Potency [3] 0.794 µM
inactive: Potency [1] > 11.4 µM | activity change, negative = inhibition [2] -4.84% | activity change, negative = inhibition [4] 2.12% | activity, negative = inhibition [5] 11.8% | Potency [6] > 46 µM | Potency [7] > 9.22 µM | Potency [8]

CCOC(=O)C1=C(C)NC(=O)N[C@@H]1c1coc2cc(C)cc(C)c2c1=O
inactive: Potency [1] > 11.4 µM | activity change, negative = inhibition [2] -13.4% | activity change, negative = inhibition [4] 17.5% | activity, negative = inhibition [5] -5.6% | Potency [6] > 46 µM | Potency [7] > 9.22 µM | Potency [10] | Potency [11] | activation [12] 23.8%
active: Potency [3] 2.51 µM

CC(CCN)(CCN)[N+](=O)[O-]
inactive: Potency [1] > 11.4 µM | activity change, negative = inhibition [2] 10.4% | Potency [3] | activity change, negative = inhibition [4] 9.23% | activity, negative = inhibition [5] 5.23% | Potency [6] > 46 µM | Potency [7] > 9.22 µM | Potency [8]

O=C(Cn1ccc(=O)[nH]c1=O)Nc1ccc(C(=O)O)c(O)c1
inactive: Potency [1] > 11.4 µM | activity change, negative = inhibition [2] 13.2% | activity change, negative = inhibition [3] -16.5% [at 2.29 µM] | activity change, negative = inhibition [4] 18.3% | activity, negative = inhibition [5] 2.74% | Potency [6] > 46 µM | Potency [7] > 9.22 µM | Potency [10] | activation [12] 6.06%

Nc1c(S(=O)(=O)O)cc(Nc2cccc(S(N)(=O)=O)c2)c2c1C(=O)c1ccccc1C2=O
active: Potency [3] 3.98 µM
inactive: Potency [1] > 11.4 µM | activity change, negative = inhibition [2] 26% | activity change, negative = inhibition [4] -26.6% | activity, negative = inhibition [5] 2.62% | Potency [6] > 46 µM | Potency [7] > 9.22 µM | Potency [8]
